Experimental data as given in PubChem BioAssay AID652183 (National Center for Advancing Translational Sciences (NCATS), 2013).
Results filed as inconclusive are left out. The source made the active and inactive calls. The call rests on the fitted dose curve; in most records, active means well fitted inhibition curve with a large enough effect; inconclusive means small, poorly fitted or top-dose-only effect; inactive means no such curve, though single readings can be large or run the other way.

Test: qHTS Assay for Lipid Storage Modulators: Differentiation Assay against Probe and Analogs
Conditions: 3T3-L1 adipocyte differentiation, BODIPY lipid imaging, 8 d; series mostly up to 20 µM; activity change, negative = inhibition: at the top concentration
Source text: Storing lipids as a reservoir for energy or the anabolism of elementary metabolites is a common feature of probably all cells and is conserved from bacteria to humans. The universal cellular lipid storage organelle is the so-called lipid storage droplet (LD). Although ubiquitous, LDs share a simple structure composed of a hydrophobic core that harbors the storage lipids, which is shielded by a droplet-specific phospholipid monolayer to which proteins are attached. The current model of LD biogenesis involves an incorporation of the lipid core into the membrane leaflets of the endoplasmic reticulum (ER) followed by a subsequent budding-like maturation of a LD, which ultimately pinches off. Once released, LD volume can increase by localized lipogenesis or fusion of existing droplets. Storage lipids are re-mobilized enzymatically by lipase activity. Lipase regulation in the adipocyte is heavily studied and involves multiple components including catecholamine signaling, the LD-associated proteins Perilipin and comparative gene identification-58 (CGI-58) and at least two lipases named hormone sensitive lipase (HSL) and adipocyte triglyceride lipase (ATGL). LD regulation outside of the adipocyte is poorly understood and only few components are known. However, there is an urgent need to learn more about ectopic fat depots as mislocalized storage of lipids, for example in the liver or muscle, is an eminent health problem associated with insulin resistance or the metabolic syndrome. We developed a laser-scanning cytometer assay to enable 1,536-well screening and combined the results of the small molecules screen with an RNAi database based on lipid storage. […] NIH Chemical Genomics Center [NCGC] MLPCN Grant: MH085686 Assay Submitter (PI): Mathias Beller, Max-Planck-Institut fur Biophysikalische Chemie
3T3L1 cells were obtained from ATCC (CL-173). Pre-adipocyte medium (PM-1), differentiation medium (DM-2) and after adipocyte medium (AM-1) were purchased from Zen-Bio (# PM-1-L1, DM-2-L1, AM-1-L1). 200 uL of PM-1containing 3,000 cells was dispensed into each well of a 96-well plate (Corning, #3340), and the assay plates were incubated at 37 °C, 95% humidity and 5% CO2 for 3-5 days. The differentiation of pre-adipocyte to adipocyte was induced by removing the pre-adipocyte medium and replacing with 200 uL of differentiation medium. 1 uL of compounds at different concentrations dissolved in differentiation medium were added to the assay plates, along with medium exchange for differentiation to test their effects on adipocyte differentiation. The final DMSO concentration was 0.5%.Triacsin C (Sigma-Aldrich T-4540), an inhibitor of long-chain fatty acyl CoA synthetase that blocks synthesis of triglycerides, was used as a positive control for lipid under-storage. […]

| SMILES | activity change, negative = inhibition | Potency |
| --- | --- | --- |
| CCOC(=O)C1CCN(C(=O)C2(NC(=O)Nc3ccccc3Cl)CCCC2)CC1 | 56% (inactive) | – |
| CCOc1ccc(CCNC(=O)c2cc3sccc3n2CCN(C)C)cc1OCC | -57.2% (inactive) | – |
| CCOc1ccc(CCNC(=O)c2cc3sccc3n2Cc2ccc(F)cc2F)cc1OCC | -77.8% (inactive) | – |
| CCOc1ccc(CCNC(=O)c2cc3ccccc3n2Cc2ccccn2)cc1OCC | – | 12.6 µM (active) |
